Laboratory results taken from PubChem BioAssay (NCI).
This is part of a sample that, as a whole, favours compounds with a hit. Of some 83,000 tested, about 20% had one in any assay.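 Interpretation: 100, growth as untreated; towards 0, rising growth inhibition; 0, no net growth; 0 to -100, cell death. Compounds scoring below 10 were considered active.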 Active and inactive are the calls of the source.

Tests used:
Experiment in all cases: NCI-60 one-dose screen, 48 h (100 = growth as untreated, 0 = no growth, -100 = all killed)
Details in all cases: 10 µM unless noted
SR leukemia = test system: SR leukemia
OVCAR-8 ovarian = test system: OVCAR-8 ovarian
OVCAR-5 ovarian = test system: OVCAR-5 ovarian
OVCAR-4 ovarian = test system: OVCAR-4 ovarian
SK-OV-3 ovarian = test system: SK-OV-3 ovarian
IGROV1 ovarian = test system: IGROV1 ovarian
OVCAR-3 ovarian = test system: OVCAR-3 ovarian
HS 578T breast = test system: HS 578T breast
NCI/ADR-RES ovarian = test system: NCI/ADR-RES ovarian
T-47D breast = test system: T-47D breast
BT-549 breast = test system: BT-549 breast
MDA-MB-435 melanoma = test system: MDA-MB-435 melanoma
SW-620 colon = test system: SW-620 colon
MCF7 breast = test system: MCF7 breast
HCT-116 colon = test system: HCT-116 colon
KM12 colon = test system: KM12 colon
HCC-2998 colon = test system: HCC-2998 colon

Measured: growth

COc1cnc2c(c1)C(=O)c1c-2n(CCCN2CCN(C)CC2)c(=O)c2cc(Cl)ccc12
inactive: OVCAR-8 ovarian 31% | OVCAR-5 ovarian 77.9% | OVCAR-4 ovarian 43.9% | SK-OV-3 ovarian 52.3% | IGROV1 ovarian 58.9% | OVCAR-3 ovarian 68.3% | HS 578T breast 54.8% | NCI/ADR-RES ovarian 44.8% | BT-549 breast 56.5% | MDA-MB-435 melanoma 38% | MCF7 breast 20.8% | HCT-116 colon 32% | KM12 colon 45.5%
active: SR leukemia -9.29% | T-47D breast 8.74% | SW-620 colon 1.45%

Cn1cnc([N+](=O)[O-])c1S(=O)(=O)Oc1cccc2ccccc12
inactive: SR leukemia 17.5% | OVCAR-8 ovarian 73.3% | OVCAR-5 ovarian 82.3% | OVCAR-4 ovarian 81.3% | SK-OV-3 ovarian 95.8% | IGROV1 ovarian 36.9% | HS 578T breast 99.7% | NCI/ADR-RES ovarian 57.6% | BT-549 breast 99.9% | MDA-MB-435 melanoma 67.9% | MCF7 breast 44.8% | HCT-116 colon 17.8% | HCC-2998 colon 88.7% | KM12 colon 88.9%
active: OVCAR-3 ovarian -73% | T-47D breast -30.9% | SW-620 colon 7.26%

CCCCCCCC/C=C/CCCCCCCC1=NC(C)(C)CN1c1ccccc1
inactive: SR leukemia 71.8% | OVCAR-8 ovarian 87.3% | OVCAR-5 ovarian 113% | OVCAR-4 ovarian 80.2% | SK-OV-3 ovarian 99.1% | IGROV1 ovarian 101% | OVCAR-3 ovarian 90.8% | HS 578T breast 89.5% | NCI/ADR-RES ovarian 98.1% | T-47D breast 81.2% | BT-549 breast 105% | MDA-MB-435 melanoma 50.3% | SW-620 colon 82% | MCF7 breast 86.3% | HCT-116 colon 62.8% | HCC-2998 colon 103% | KM12 colon 105%

C=CCN1C(=O)/C(=c2\sc3n(c2=O)C2C(NN=3)N(CC)C(=O)N2CC)c2ccccc21 (stereo not drawn)
inactive: SR leukemia 23.8% | OVCAR-8 ovarian 19% | OVCAR-5 ovarian 44.9% | OVCAR-4 ovarian 65.6% | SK-OV-3 ovarian 34.2% | IGROV1 ovarian 35.4% | HS 578T breast 59.4% | T-47D breast 57.6% | BT-549 breast 25% | SW-620 colon 30.9% | MCF7 breast 16.6% | HCT-116 colon 10.7% | KM12 colon 20.1%
active: OVCAR-3 ovarian -11.4% | NCI/ADR-RES ovarian -1.04% | MDA-MB-435 melanoma -30.2% | HCC-2998 colon 4.46%

Fc1cc(-c2cnc3nonc3n2)c(Cl)cc1Cl
inactive: SR leukemia 86.5% | OVCAR-8 ovarian 97.3% | OVCAR-5 ovarian 88.6% | OVCAR-4 ovarian 59.6% | SK-OV-3 ovarian 98.5% | IGROV1 ovarian 77% | OVCAR-3 ovarian 10.3% | HS 578T breast 111% | NCI/ADR-RES ovarian 102% | T-47D breast 63.2% | BT-549 breast 99.7% | MDA-MB-435 melanoma 90.1% | SW-620 colon 38.7% | MCF7 breast 69.7% | HCC-2998 colon 103% | KM12 colon 88.2%
active: HCT-116 colon 7.65%

CC(NC(=O)c1ccccc1)C(=O)Nc1ccccc1 (stereo not drawn)
inactive: SR leukemia 89.9% | OVCAR-8 ovarian 103% | OVCAR-5 ovarian 107% | OVCAR-4 ovarian 114% | SK-OV-3 ovarian 113% | IGROV1 ovarian 128% | OVCAR-3 ovarian 135% | HS 578T breast 114% | NCI/ADR-RES ovarian 108% | T-47D breast 117% | BT-549 breast 104% | MDA-MB-435 melanoma 112% | SW-620 colon 108% | MCF7 breast 97.9% | HCT-116 colon 97.2% | HCC-2998 colon 99.4% | KM12 colon 108%

Cc1ccncc1NC=O
inactive: SR leukemia 93.8% | OVCAR-8 ovarian 104% | OVCAR-5 ovarian 110% | SK-OV-3 ovarian 110% | IGROV1 ovarian 114% | HS 578T breast 109% | NCI/ADR-RES ovarian 107% | T-47D breast 102% | BT-549 breast 132% | MDA-MB-435 melanoma 105% | SW-620 colon 99.2% | MCF7 breast 95.9% | HCT-116 colon 108% | HCC-2998 colon 113% | KM12 colon 103%

Cc1c(C(=O)CCl)c(=O)n(-c2ccccc2)n1C
inactive: SR leukemia 20.1% | OVCAR-8 ovarian 72.3% | OVCAR-5 ovarian 94.5% | SK-OV-3 ovarian 103% | IGROV1 ovarian 48.6% | OVCAR-3 ovarian 18.4% | HS 578T breast 57.5% | NCI/ADR-RES ovarian 83.3% | T-47D breast 34.3% | BT-549 breast 61.2% | MDA-MB-435 melanoma 40% | SW-620 colon 36.6% | MCF7 breast 38.2% | HCT-116 colon 32% | HCC-2998 colon 85.9% | KM12 colon 88.7%

CC1=C(O)C(=O)CC1
inactive: SR leukemia 78.4% | OVCAR-8 ovarian 101% | OVCAR-5 ovarian 112% | OVCAR-4 ovarian 105% | IGROV1 ovarian 107% | OVCAR-3 ovarian 115% | HS 578T breast 107% | NCI/ADR-RES ovarian 106% | T-47D breast 103% | BT-549 breast 89% | MDA-MB-435 melanoma 98.1% | SW-620 colon 108% | MCF7 breast 91.8% | HCT-116 colon 105% | HCC-2998 colon 99.7% | KM12 colon 104%

CCCCSc1ncnc2c1ncn2C1CCCCO1 (stereo not drawn)
inactive: SR leukemia 90.5% | OVCAR-8 ovarian 105% | OVCAR-5 ovarian 99.1% | OVCAR-4 ovarian 108% | SK-OV-3 ovarian 106% | IGROV1 ovarian 106% | OVCAR-3 ovarian 109% | HS 578T breast 110% | NCI/ADR-RES ovarian 102% | T-47D breast 104% | BT-549 breast 107% | MDA-MB-435 melanoma 115% | MCF7 breast 91.5% | HCT-116 colon 100% | KM12 colon 108%

CCOC(=O)c1cc(C(=O)OCC)c(C)nc1C
inactive: SR leukemia 87.9% | OVCAR-8 ovarian 104% | OVCAR-5 ovarian 99.8% | SK-OV-3 ovarian 114% | IGROV1 ovarian 111% | OVCAR-3 ovarian 114% | HS 578T breast 126% | NCI/ADR-RES ovarian 110% | T-47D breast 102% | BT-549 breast 115% | MDA-MB-435 melanoma 105% | MCF7 breast 90.9% | HCT-116 colon 105% | HCC-2998 colon 103% | KM12 colon 111%

CC(=O)C1CCC2C3CC(C)=C4CC(O)CCC4(C)C3CCC12C (stereo not drawn)
inactive: SR leukemia 89.9% | OVCAR-8 ovarian 106% | OVCAR-5 ovarian 112% | SK-OV-3 ovarian 112% | IGROV1 ovarian 104% | OVCAR-3 ovarian 113% | HS 578T breast 103% | NCI/ADR-RES ovarian 101% | BT-549 breast 100% | MDA-MB-435 melanoma 109% | SW-620 colon 118% | MCF7 breast 100% | HCT-116 colon 90.7% | KM12 colon 109%

COc1cc(C2CC(c3ccc(Cl)cc3)=NN2C=O)ccc1Oc1ccnc2cc(Cl)ccc12 (stereo not drawn)
inactive: SR leukemia 63.2% | OVCAR-8 ovarian 44.6% | OVCAR-4 ovarian 28.1% | SK-OV-3 ovarian 60% | IGROV1 ovarian 97% | OVCAR-3 ovarian 73.4% | HS 578T breast 35.5% | NCI/ADR-RES ovarian 76.6% | T-47D breast 56.4% | BT-549 breast 94.7% | MDA-MB-435 melanoma 73.3% | SW-620 colon 84.5% | MCF7 breast 53.4% | HCT-116 colon 49.2% | HCC-2998 colon 72.8% | KM12 colon 76.2%

CC(=O)N1N=C(C2C(=O)N(C)C(=O)N(C)C2=O)CC1c1ccccc1C(=O)O (stereo not drawn)
inactive: SR leukemia 93% | OVCAR-8 ovarian 103% | OVCAR-4 ovarian 113% | SK-OV-3 ovarian 94.8% | IGROV1 ovarian 112% | OVCAR-3 ovarian 109% | HS 578T breast 92.1% | NCI/ADR-RES ovarian 105% | T-47D breast 95.4% | BT-549 breast 91.8% | MDA-MB-435 melanoma 102% | SW-620 colon 107% | MCF7 breast 101% | HCT-116 colon 91.3% | HCC-2998 colon 113% | KM12 colon 114%

O=C(O/C(=C/c1ccccc1)C(F)(F)F)c1ccccc1
inactive: SR leukemia 69.6% | OVCAR-8 ovarian 101% | OVCAR-5 ovarian 101% | SK-OV-3 ovarian 111% | IGROV1 ovarian 120% | OVCAR-3 ovarian 103% | HS 578T breast 116% | NCI/ADR-RES ovarian 103% | T-47D breast 101% | BT-549 breast 105% | MDA-MB-435 melanoma 107% | SW-620 colon 113% | MCF7 breast 102% | HCT-116 colon 105% | HCC-2998 colon 102% | KM12 colon 99.4%

Cc1cc(N)cc(C)c1-c1c(Br)cc(N)cc1Br
inactive: OVCAR-8 ovarian 31% | OVCAR-5 ovarian 45.9% | IGROV1 ovarian 21% | HS 578T breast 34.1% | T-47D breast 36.3% | BT-549 breast 35.8% | SW-620 colon 34.5% | MCF7 breast 27.1% | HCT-116 colon 23.3% | HCC-2998 colon 42.3% | KM12 colon 23.8%
active: SR leukemia 9.99% | OVCAR-3 ovarian 1.61% | NCI/ADR-RES ovarian -1.83% | MDA-MB-435 melanoma -44.3%

COc1cc(CN2CCC(N3CCCC3=O)c3ccccc32)cc(OC)c1OC (stereo not drawn)
inactive: SR leukemia 59.1% | OVCAR-8 ovarian 84.2% | OVCAR-5 ovarian 103% | SK-OV-3 ovarian 100% | IGROV1 ovarian 90.5% | OVCAR-3 ovarian 100% | HS 578T breast 88.3% | NCI/ADR-RES ovarian 67.3% | T-47D breast 68.3% | BT-549 breast 124% | MDA-MB-435 melanoma 90.4% | SW-620 colon 92.3% | MCF7 breast 70.9% | HCT-116 colon 68.8% | HCC-2998 colon 93.2% | KM12 colon 97.1%

O=C(Nc1ccc(-n2ccc3c(NC(=O)c4ccccc4)nccc32)cc1)c1ccc(N2CCOCC2)c(C(F)(F)F)c1
inactive: OVCAR-8 ovarian 23.6% | OVCAR-4 ovarian 59.8% | SK-OV-3 ovarian 30.3% | IGROV1 ovarian 27.2% | OVCAR-3 ovarian 15.7% | HS 578T breast 50% | NCI/ADR-RES ovarian 29% | T-47D breast 28.2% | BT-549 breast 28.5% | MDA-MB-435 melanoma 33.6% | SW-620 colon 30.5% | MCF7 breast 23.2% | HCC-2998 colon 40.8% | KM12 colon 22.7%
active: SR leukemia 0.458% | HCT-116 colon 6.59%

CC(=O)NC1C(O[C@H]2C[C@H]3[C@@H]4CC=C5C[C@@H](O)CC[C@]5(C)[C@H]4CC[C@]3(C)[C@H]2[C@H](C)C(=O)CCC(C)C)OCC(O)C1O (stereo partly drawn)
inactive: SR leukemia 18.7% | OVCAR-8 ovarian 66.3% | OVCAR-5 ovarian 74.2% | OVCAR-4 ovarian 87.8% | IGROV1 ovarian 72% | OVCAR-3 ovarian 72% | NCI/ADR-RES ovarian 88.8% | T-47D breast 45.4% | BT-549 breast 31.3% | MDA-MB-435 melanoma 35.3% | SW-620 colon 49.4% | MCF7 breast 43.4% | HCT-116 colon 31.8% | HCC-2998 colon 89.5% | KM12 colon 70.1%
active: HS 578T breast 5.84%
